25 compounds from the supplement of paper PMC12494721 can be followed below.

Structures can show the parent of a compound that is named as a salt.

This experiment deals with Klebsiella aerogenes DSM 30053. As to the kind of experiment: fold change of Histamine concentration vs plate DMSO controls (fold change (ratio)); higher = more amine produced, active = hit call of the paper (significant change in both replicates, either direction). The note with it: incubation time: 27 h, anaerobic, 37 °C. A digest of the protocol:
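Extracts of whole anaerobic mGAM cultures were analysed for amines by LC–triple-quadrupole MS with dynamic MRM and external calibration curves, with drift corrected within batch. Four gut strains were grown at 37 °C for 27 h in 80 µL wells with compounds at 20 µM final, sweeteners at 50 µM final. Each value expresses fold change over plate DMSO controls. The average of 2 biological replicates is shown.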
For `CN[C@H](CC(C)C)C(=O)N[C@H]1C(=O)N[C@@H](CC(N)=O)C(=O)N[C@H]2C(=O)N[C@H]3C(=O)N[C@H](C(=O)N[C@H](C(=O)O)c4cc(O)cc(O)c4-c4cc3ccc4O)[C@H](O)c3ccc(c(Cl)c3)Oc3cc2cc(c3O[C@@H]2O[C@H](CO)[C@@H](O)[C@H](O)[C@H]2O[C@H]2C[C@](C)(N)[C@H](O)[C@H](C)O2)Oc2ccc(cc2Cl)[C@H]1O` [Vancomycin hydrochloride] (20 µM), the “fold change of Histamine concentration” value is 1.07 (inactive).

`OC[C@H]1OC(O)[C@H](O)[C@H](O)[C@@H]1O` (stereo partly drawn) [D-allose] (50 µM): the “fold change of Histamine concentration” value was 0.99 (inactive).

Regarding `COC1=CC(=O)C[C@@H](C)[C@]12Oc1c(Cl)c(OC)cc(OC)c1C2=O` [Griseofulvin] (20 µM), the “fold change of Histamine concentration” value was 1.02 (inactive).

Take `CN1CCN(CCCN2c3ccccc3Sc3ccc(C(F)(F)F)cc32)CC1` [Trifluoperazine dihydrochloride] (20 µM): the “fold change of Histamine concentration” value was 0.886 (inactive).

Take `CCCN(CCC)S(=O)(=O)c1ccc(C(=O)O)cc1` [Probenecid] (20 µM): the “fold change of Histamine concentration” value was 0.92 (inactive).

For the compound `C#C[C@]1(O)CC[C@H]2[C@@H]3CCC4=CC(=O)CC[C@@H]4[C@H]3CC[C@@]21C` [Norethindrone] (20 µM), the “fold change of Histamine concentration” value was 1.11 (inactive).

In the case of `NC(=O)c1ncn([C@@H]2O[C@H](CO)[C@@H](O)[C@H]2O)n1` [Ribavirin] (20 µM), the “fold change of Histamine concentration” value is 0.947 (inactive).

`Cc1c(O)cccc1C(=O)N[C@@H](CSc1ccccc1)[C@H](O)CN1C[C@H]2CCCC[C@H]2C[C@H]1C(=O)NC(C)(C)C` [Nelfinavir mesylate] (20 µM): the “fold change of Histamine concentration” value is 0.979 (inactive).

On to `CC1(C)S[C@@H]2[C@H](NC(=O)Cc3ccccc3)C(=O)N2[C@H]1C(=O)O` [Benzylpenicillin sodium] (20 µM), for which the “fold change of Histamine concentration” value was 1.06 (inactive).

Turning to `COC(=O)Nc1nc2cc([S+]([O-])c3ccccc3)ccc2[nH]1` (stereo not given) [Oxfendazole] (20 µM), the “fold change of Histamine concentration” value was 1.01 (inactive).

On to `CCCc1nc(C)c2c(=O)nc(-c3cc(S(=O)(=O)N4CCN(CC)CC4)ccc3OCC)[nH]n12` [Vardenafil] (20 µM), for which the “fold change of Histamine concentration” value is 1.03 (inactive).

Consider `NS(=O)(=O)c1cc(C(=O)O)cc(N2CCCC2)c1Oc1ccccc1` [Piretanide] (20 µM), for which the “fold change of Histamine concentration” value was 1.01 (inactive).

With `C[C@H]1C[C@@H]2[C@H]([C@@H](O)C[C@@]3(C)[C@H]2CC[C@]3(O)C(=O)CO)[C@@]2(C)C=CC(=O)C=C12` [Methylprednisolone, 6-alpha] (20 µM), the “fold change of Histamine concentration” value is 0.992 (inactive).

On to `Oc1ccc2ccccc2c1N=Nc1ccccc1` [Sudan I (1-phenylazo-2-hydroxynaphthalene)] (20 µM), for which the “fold change of Histamine concentration” value was 0.924 (inactive).

Consider `CC(=O)OCC(=O)[C@@]1(O)CC[C@H]2[C@@H]3CCC4=CC(=O)CC[C@]4(C)[C@H]3[C@@H](O)C[C@@]21C` [Cortisol acetate] (20 µM), for which the “fold change of Histamine concentration” value is 0.896 (inactive).

For the compound `CCN(CC)CCNc1ccc(CO)c2sc3ccccc3c(=O)c12` [Hycanthone] (20 µM), the “fold change of Histamine concentration” value is 0.979 (inactive).

With `CC(=O)NC[C@H]1CN(c2ccc(N3CCOCC3)c(F)c2)C(=O)O1` [Linezolid] (20 µM), the “fold change of Histamine concentration” value is 0.819 (inactive).

Consider `NNC(=O)c1ccncc1` [Isoniazid] (20 µM), for which the “fold change of Histamine concentration” value is 1.03 (inactive).

As to `O=C(NCCO[N+](=O)[O-])c1cccnc1` [Nicorandil] (20 µM), the “fold change of Histamine concentration” value was 1.06 (inactive).

With `CC(=O)[C@H]1CC[C@H]2[C@@H]3CC=C4C[C@@H](O)CC[C@]4(C)[C@H]3CC[C@]12C` [Pregnenolone] (20 µM), the “fold change of Histamine concentration” value was 1.06 (inactive).

In the case of `OC[C@@H](O)[C@@H](O)[C@H](O)[C@H](O)CO` [Mannitol] (50 µM), the “fold change of Histamine concentration” value was 1.04 (inactive).

Consider `CC[C@@]1(O)C(=O)OCc2c1cc1n(c2=O)Cc2cc3c(CN(C)C)c(O)ccc3nc2-1` [Topotecan] (20 µM), for which the “fold change of Histamine concentration” value is 1.1 (inactive).

`CCCCc1ncc(/C=C(\Cc2cccs2)C(=O)O)n1Cc1ccc(C(=O)O)cc1` [Eprosartan mesylate] (20 µM): the “fold change of Histamine concentration” value was 0.882 (inactive).

Consider `CCN(CC)CC(=O)Nc1c(C)cccc1C` [Lidocaine hydrochloride] (20 µM), for which the “fold change of Histamine concentration” value is 1.08 (inactive).

Take `CC(C)c1nc(CN(C)C(=O)N[C@H](C(=O)N[C@@H](Cc2ccccc2)C[C@H](O)[C@H](Cc2ccccc2)NC(=O)OCc2cncs2)C(C)C)cs1` [Ritonavir] (20 µM): the “fold change of Histamine concentration” value was 1.08 (inactive).
